# Reference: PubChem BioAssay AID2069 (Sanford-Burnham Center for Chemical Genomics, 2009)
# The campaign covered roughly 1,200 compounds. About 210 (18%) were called active. Only a sample is shown. A number with no mark means an inactive call. No stated cut-off is given here; in the data, active means inhibition above about 30%; inactive means the rest.
# Experiment: fluorescence readout artefact check – biochemical, HTRF, uHTS, artefact control for SUMOylation inhibitor project, confirmation (AID 2069)
# Details: HTRF interference counterscreen, at 35 µM, stronger effect = higher value
row,Compound,inhibition
1,COc1cc(/C=C2\C(=O)N(c3ccccc3)N=C2C)ccc1Oc1ccc([N+](=O)[O-])cc1[N+](=O)[O-],1.25%
2,CCOc1ccc2c(c1)C(NC(C)=O)C(=O)N2CCN1CCOCC1 (stereo unspecified),37.8% (active)
3,O=[N+]([O-])c1cccc(S(=O)(=O)Nc2nc3ccccc3nc2Nc2cccc(S(=O)(=O)N3CCCCC3)c2)c1,-17.1%
4,O=C(Nc1ccc(-n2nncc2-c2ccco2)cc1)c1cc2ccccc2oc1=O,9.4%
5,CCc1ccc(OCC(=O)N/N=C2\CC(=O)c3ccccc32)cc1,-2.45%
6,O=C(NCc1ccco1)Nc1ccc2snnc2c1,38.8% (active)
7,COc1ccc(N=C2NC(=O)/C(=C\c3ccco3)S2)cc1,4.75%
8,COc1cccc(/C=N/NC(=O)C(=O)N/N=C/c2cccc(OC)c2O)c1O,48% (active)
9,Cc1[nH][nH]c(=O)c1C(c1ccc(-c2ccc(C(=O)O)cc2)o1)c1c(C)[nH][nH]c1=O,0.5%
10,CCN(CC)S(=O)(=O)c1ccc(O)c(NC(=O)c2cc(-c3cc(OC)c(OC)c(OC)c3)nc3ccccc23)c1,16.9%
11,CC(=O)c1sc2nc(-c3ccco3)ccc2c1N,48.3% (active)
12,NC1=NC(c2ccc(Cl)cc2)N(c2ccc(S(N)(=O)=O)cc2)C(N)=N1 (stereo unspecified),6.2%
13,CC1=Nc2nc(N3CCCCC3)c(C#N)c3c4c(nc(c23)N1)N(c1ccc(C(C)C)cc1)C(=O)C4,15.2%
14,C[n+]1cccc2ccc3c(c21)OC(N)=C(C#N)C3c1ccccc1 (stereo unspecified),-12.1%
15,COc1ccc(CC2S/C(=N/N=C/c3ccccc3O)NC2=O)cc1 (stereo unspecified),65.5% (active)
16,CC1=NN(c2ccccc2)C(=O)/C1=C\c1ccc(Br)s1,-10.7%
17,CC(=O)c1ccc2c(c1)C1C=CCC1C(C(=O)O)N2 (stereo unspecified),70.7% (active)
18,CCc1ccc2nc(NC(=O)c3ccc4c(=O)[nH]c(CN5CCOCC5)nc4c3)sc2c1,29.9%
19,COc1ccc(OC)c(S(=O)(=O)NCCc2cn3ccsc3n2)c1,-8.15%
20,CCN(CC)S(=O)(=O)c1ccc(C)c(NC(=O)CSc2ncc(C(F)(F)F)cc2Cl)c1,-6.95%
21,CN(C)c1cc(N/N=C\c2ccccc2)nc(N(C)C)n1,22.4%
22,Cc1c(C(=O)O)c(C(=O)O)nc2ccc(N3CCOCC3)cc12,7.75%
23,Nc1ccc(N2CCCCC2)c2nonc12,-23.7%

row,Compound,inhibition
1,COc1ccc(CCN2Cc3c(cccc3[N+](=O)[O-])C2=O)cc1OC,-1.3%
2,COCCCNC(=O)c1cccn2c(=O)c3cc4ccccc4cc3nc12,13.3%
3,CN(C)/C=N/c1nc2nccc(-c3cccc(Cl)c3)n2n1,57.1% (active)
4,Cc1ccc(C2C(C#N)=C(N)N(c3cccnc3)C3=C2C(=O)CCC3)s1 (stereo unspecified),10.7%
5,Cc1ccccc1NC(=O)Cn1c(O)c(N=NC(=O)c2ccccc2O)c2ccccc21,11.2%
6,Cc1ccc2[nH]c3c(c2c1)CN(C(=O)CN1CCN(c2cccc(C)c2C)CC1)CC3,12.8%
7,Cc1[nH]n(-c2ccccc2)c(=O)c1C(c1cccc([N+](=O)[O-])c1)c1c(C)[nH]n(-c2ccccc2)c1=O,-11.2%
8,C=CCN1C(=O)N(CC=C)c2cccc3cccc1c23,-6.45%
9,O=C(N/N=C/c1ccc(O)c2ncccc12)c1cccc(Br)c1,-4.25%
10,COc1ccc2nc3cccc(OC)c3nc2c1,11.7%
11,O=C1NC(=Nc2ccc(O)cc2)S/C1=C\C=C\c1ccco1,8.5%
12,CN(C)c1cc(Cl)c2nonc2c1N,4.85%
13,CC1=NN(c2ccc(C(=O)O)cc2)C(=O)/C1=C\c1ccc(OC(=O)c2cccs2)cc1,12.1%
14,Cc1nn(-c2ccccc2)c2sc(C(=O)NNC(=O)COc3ccccc3)cc12,10.2%
15,Oc1ccc2ccccc2c1C=Nc1ccc(Cl)cn1,37.1% (active)
16,CC(=O)Nc1ccc2nc3ccccc3nc2c1,36.7% (active)
17,C/C(CCc1ccco1)=N\NC(=O)CNc1cccc2ccccc12,22.1%
18,Cc1[nH][nH]c(=O)c1C(c1c(C)[nH][nH]c1=O)c1cn(Cc2ccc(F)cc2)c2ccccc12,-43.9%
19,c1coc(-c2nnc(-c3ccco3)nn2)c1,7.95%
20,CCc1ccc2c(c1)C(NC(C)=O)C(=O)N2CCN1CCOCC1 (stereo unspecified),30.8% (active)
21,O=C(O)c1cccc(Cn2c(Cl)c(/C=N/NC(=O)c3cc4ccccc4cc3O)sc2=O)c1,-2%
22,Cc1cc(=O)[nH]c(SCC(=O)c2ccc(O)c(O)c2)n1,7.45%
23,O=C1C=C(Nc2ccccc2C(=O)O)c2ccccc2C1=O,-7.25%

row,Compound,inhibition
1,COc1ccc(C(N)c2nccc3cc(OC)c(OC)cc23)cc1OC (stereo unspecified),-2.9%
2,CCCCN1Cc2c(nc3cc(-c4ccco4)[nH]n3c2=O)C1=O,31.7% (active)
3,CCN(CC)S(=O)(=O)c1cc(C)ccc1SC,-1.75%
4,COc1ccc(CNC(=O)c2c(C)oc3c2C(=O)c2ccccc2C3=O)cc1,5.35%
5,Cc1ccc(S(=O)(=O)n2ccc(OC(=O)c3cccs3)n2)cc1,0.25%
6,Cc1ccc(O)c(CNc2cccc3cccnc23)c1,-18.2%
7,CC(=O)OCCNc1cc(SCc2ccco2)c2nonc2c1[N+](=O)[O-],-1.55%
8,O=C(O)c1cc(-c2ccco2)nn1-c1ccc(Cl)cc1,1.75%
9,Cc1cc2c(NC(=O)Nc3ccccc3)cccc2nn1,-6.1%
10,CC(C)N(C(=O)Nc1ccc2nccnc2c1)C(C)C,31.1% (active)
11,COc1ccccc1CCn1c(N)c(C#N)c2nc3ccccc3nc21,17.6%
12,CCc1ccc(NC(=O)NNC(=O)c2cc3ccccc3cc2O)cc1,8.2%
13,O=C(c1cccn2c(=O)c3cc4ccccc4cc3nc12)N1CCN(c2ccccc2)CC1,7.35%
14,O=C(O)/C=C/C(=O)Nc1ccc2c(c1)NC(=O)CO2,-0.95%
15,COc1ccc(CCn2c(N)c(C(=O)NCc3ccco3)c3nc4ccccc4nc32)cc1OC,1.65%
16,COC(=O)c1ccccc1NC1=C/C(=N\S(=O)(=O)c2cccs2)c2ccccc2C1=O,1.7%
17,CC1=C(C#N)C(=O)NC(=O)/C1=C/c1ccc(-c2ccc(S(N)(=O)=O)cc2)o1,19.2%
18,C=CCOc1c(Br)cc(/C=C2\SC(=Nc3ccccc3)NC2=O)cc1OC,9.1%
19,CCCCn1c(=O)[nH]c2nc3cc(N)ccc3nc2c1=O,43.9% (active)
20,O=C(COc1ccc(Cl)cc1)Nc1nnc(-c2ccc3c(c2)CCCC3)o1,-7.05%
21,O=C(CSc1ccc(Br)c2cccc(Cl)c12)Nc1ccc(S(=O)(=O)Nc2nccs2)cc1,-50.4%
22,O=C(CSc1nnc(-c2ccco2)c(-c2ccco2)n1)c1ccccc1,9%
23,CCOc1cc(CNc2cccc3ccccc23)cc(Br)c1OCC(=O)NC(C)(C)C,12.7%

row,Compound,inhibition
1,COc1ccc(NCc2cc3ccccc3[nH]c2=O)cc1,11.8%
2,COCCNC(=O)CCC1CCN(Cc2ccc(-c3ccccc3)cc2)CC1,65.5% (active)
3,COc1ccc(C(=O)Nc2nc3c(s2)Cc2cc(OC)ccc2-3)cc1,5.45%
4,Cc1ccc(NC(=O)Nc2cccn(Cc3c(F)cccc3Cl)c2=O)cc1,3.65%
5,Cc1cnc(C(=O)OCC(=O)c2ccc(F)cc2)cn1,-5.75%
6,O=C(NNc1cc(N2CCCC2)nc(N2CCCC2)n1)c1ccc([N+](=O)[O-])cc1,-2.1%
7,COc1ccc(/C=C2/C(=O)N(c3ccccc3)N=C2C)cc1OC,-0.35%
8,O=C(Nc1ccc2nc(-c3ccco3)c(-c3ccco3)nc2c1)N1CCN(c2ccccn2)CC1,12.2%
9,COc1ccc(-c2csc(NC(=S)NC(=O)/C=C/c3ccco3)n2)cc1OC,10.6%
10,CSCC[C@H](NC(=O)Cc1c(C)c2c(cc(C)c3c(C)c(C)oc32)oc1=O)C(=O)O,48.5% (active)
11,O=c1nc2s/c(=C\c3ccco3)c(=O)n2nc1Cc1ccc(F)cc1,-3.1%
12,O=C(NC(=S)Nc1cccc2c(O)cccc12)c1ccco1,-6.9%
13,Cc1c(C(=O)c2ccc(F)cc2F)c2ccccn2c1CCC#N,17.8%
14,O=c1c(C(c2ccccc2)c2c(O)sc3ccccc3c2=O)c(O)sc2ccccc12,4.95%
15,Cc1cc2c(NC(=O)Nc3ccc(C(C)(C)C)cc3)cccc2nn1,18.8%
16,COc1ccc(-c2csc(CCN3N=C(C)CC3=O)n2)cc1,-4.6%
17,O=C(N/N=C/c1ccc(-c2ccc(S(=O)(=O)Nc3ncccn3)cc2)o1)c1cc2ccccc2cc1O,28.5%
18,COCCCNC(=O)c1c(N)n(-c2ccccc2)c2nc3ccccc3nc12,33.6% (active)
19,Cc1ccc(NC(=O)CSc2nnc(-c3ccco3)c(-c3ccco3)n2)cc1,0.35%
20,O=C(Nc1nnc(-c2ccccc2)o1)c1nc2ccccc2s1,11.1%
21,COc1ccc(-c2ccnc3nc(/N=C/N(C)C)nn23)cc1,44.7% (active)
22,S=c1[nH]nc(-c2cc(-c3ccco3)[nH]n2)n1-c1ccccc1Cl,0.75%
